Screens (PubChem BioAssay)
ELG1 genotox: qHTS screen for small molecules that induce genotoxicity in human embryonic kidney (HEK293T) cells expressing luciferase-tagged ELG1 | HEK293T ELG1-luciferase reporter, luminescence, 16 h | hit rate 1.3% among 330,000 | Potency, µM (highest dose often 46 µM), for inactives: top-dose activity change, positive = activation, actives largely listed as activators; also: % of control where 0% means no effect; nearly all actives have a fitted effect of over 60% in size
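DMSO vehicle served as control against compound-treated ELG1-luciferase HEK293T cells; exposure lasted 16 hr at 37 °C and 5% CO2, followed by ONE-Glo luminescence detection after 30 min.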
FLuc modulator: qHTS profiling assay for firefly luciferase inhibitor/activator using purifed enzyme and Km concentrations of substrates (counterscreen for miR-21 project); purified FLuc, Km substrates, luminescence inhibition; hit rate 6.9% among 360,000; Potency, µM (series often up to 57.5 µM), for inactives: at the highest dose activity change, negative = inhibition, usual class: inhibitors; AID 588342, 2011;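 also: plate controls were vehicle for no effect and reference inhibitor for full effect; nearly all actives have a fitted effect of over 55% in size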
Target sequence (P08659 whole entry, looked up): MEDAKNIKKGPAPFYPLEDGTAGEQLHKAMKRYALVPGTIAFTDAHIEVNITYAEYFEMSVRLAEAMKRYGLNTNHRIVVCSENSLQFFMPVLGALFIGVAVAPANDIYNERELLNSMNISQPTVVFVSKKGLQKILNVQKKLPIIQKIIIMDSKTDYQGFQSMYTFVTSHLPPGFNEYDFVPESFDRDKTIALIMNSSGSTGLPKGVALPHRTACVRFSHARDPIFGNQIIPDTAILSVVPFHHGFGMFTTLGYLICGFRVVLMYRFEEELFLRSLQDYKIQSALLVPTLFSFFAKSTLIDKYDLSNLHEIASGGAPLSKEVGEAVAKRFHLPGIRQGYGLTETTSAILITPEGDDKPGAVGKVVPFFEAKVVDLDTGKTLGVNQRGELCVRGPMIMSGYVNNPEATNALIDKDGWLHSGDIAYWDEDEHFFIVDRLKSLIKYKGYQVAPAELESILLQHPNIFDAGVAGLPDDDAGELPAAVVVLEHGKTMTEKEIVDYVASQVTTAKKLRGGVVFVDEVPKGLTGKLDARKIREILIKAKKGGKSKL
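Biochemical qHTS of compounds, final roughly 60 µM downward over six points, against 10 nM purified firefly luciferase using Km concentrations of substrates (10 uM D-luciferin, 10 uM ATP) in Tris acetate pH 7.5 buffer; luminescence output.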
NPC1 promoter act: qHTS Assay for NPC1 Promoter Activators. hit rate 2.4% among 320,000. Potency, µM (titrated, usually from 9.22 µM), without a hit: at the top dose activation, most hits filed as activators. Huh7 NPC1 promoter luciferase reporter, 24 h; also: % of control where 0% means no effect; nearly all actives have a fitted effect of over 60% in size
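Quantitative HTS used a cell-based reporter: Huh7 cells stably bearing the NPC1 promoter upstream of luciferase were treated with compounds for 24 h, and promoter activation was read as luminescence.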
Rab9 promoter act: qHTS Assay for Rab9 Promoter Activators | Huh7 Rab9 promoter-luciferase reporter, luminescence, 24 h | Potency, µM (titrated, usually from 9.22 µM), without a hit: at the top dose activation, negative = inhibition, actives largely listed as activators | hit rate 2.8% among 320,000 | AID 485297, 2010; also: % of control where 0% means no effect; nearly all actives have a fitted effect of over 60% in size
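Measured in stably transfected Huh7 cells bearing a Rab9 promoter–luciferase construct: 24 h compound treatment at 37 °C, followed by luminescence detection.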
SMN2 splice enh: qHTS Assay for Enhancers of SMN2 Splice Variant Expression. AID 1458, 2008. hit rate 2.8% among 210,000. Potency, µM (top dose mostly 46.1 µM), for the others: at the highest dose activity change, positive = activation, usual class: activators. HEK293 SMN2-luciferase splicing reporter, luminescence, 30-36 h; also: % of control where 0% means no effect; nearly all actives have a fitted effect of over 55% in size
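qHTS luciferase splicing reporter: luminescence rises when SMN2 exon 7 is included in transfected HEK293 cells. Compound exposure lasted 30-36 h at 37C, with 4.5 mM final sodium butyrate as control, followed by a ONE-Glo read.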
Luc counter: Counterscreen for Luciferase (Kinase-Glo TM) Inhibition | Luciferin 4-monooxygenase (Photuris pensylvanica), Q27757 | Kinase-Glo luciferase, ATP luminescence, 8 min | Potency, µM (series often up to 38.3 µM), without a hit: top-dose activity change, negative = inhibition, hits mostly inhibitors | hit rate 0.28% among 200,000 | AID 1379, 2008; also: % is scaled to controls: 0 for no effect and ±100 for the full control effect; nearly all actives have a fitted effect of over 60% in size
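Luminescence was the read-out, taken after 8-minute incubation at ambient temperature. Luciferase turned over luciferin with 10 uM ATP in imidazole pH 7.2 buffer containing KCl, MgCl2, Tween 20 and BSA.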
* hit, by the source's call; ? = inconclusive; / = no result given. In the library only some 7.5% were active in any assay of this set; here they are far more common. Calls follow the shape of the dose curve; as a rule, active = well fitted curve in the direction sought with a large enough effect; inconclusive = small, poorly fitted or top-dose-only effect, or another doubt; inactive = no such curve, though single readings can be large; an effect the other way counts as inactive or inconclusive. Potency is read from the fitted curve at half-maximal effect.

SMILES	ELG1 genotox	FLuc modulator	NPC1 promoter act	Rab9 promoter act	SMN2 splice enh	Luc counter
O=C(Nc1ccccc1N1CCCC1)c1cc2ccccc2o1	1%	7.6µM*	?	29%	22µM*	-18%
Cc1ccc(NC(=O)/C(C#N)=C/c2ccc(-c3ccc(Cl)c(C(=O)O)c3)o2)cc1C	/	3.8µM*	/	/	-6%	/
COc1ccc(NC(=O)CN2CCCN(Cc3ccc(Cl)cc3)S2(=O)=O)cc1Cl	/	-12%	/	/	-24%	/
CC(=O)NCc1ccc2[nH]c(C)cc2c1	7%	-2%	-1%	-3%	2%	2%
O=C(N/N=C\c1ccc(F)cc1)c1csnn1	?	24µM*	24%	22%	6%	-17%
Cc1ccccc1OCCSc1nc(C)c(Cc2ccccc2)c(=O)[nH]1	/	-7%	/	/	-6%	/
Cc1nc(SCc2ccccc2F)c2cnn(-c3ccccc3)c2n1	9%	?	7%	?	35µM*	-4%
O=C(CCc1nc2ccccc2s1)OCc1ccccc1	0%	-18%	-1%	9%	-10%	3%
Cc1ccsc1/C=N/Nc1cccc(C(=O)O)c1	?	0.11µM*	3.2µM*	0.0032µM*	0.1µM*	-26%
CC(=O)c1ccc(OCc2cc(C(=O)N3CCOCC3)no2)cc1	?	17µM*	?	?	/	/
O=C(Cc1ccccc1)Nc1ccc(NC(=O)Cc2ccccc2)c(Cl)c1	1%	0%	-7%	1%	/	/
CC1(C)CO[C@@H](CC(=O)O)CN1	/	/	/	/	2%	/
CCN(CC)C(=O)COc1coc(CN2CCN(c3ccccc3F)CC2)cc1=O	1%	2%	-4%	-1%	/	/
Cc1cc(-c2ccccc2)nc(N/N=C/c2ccco2)n1	7%	12µM*	?	?	13%	-2%
COc1ccc(-c2nnc(SCC(=O)N3CCOCC3)o2)cc1	21µM*	21µM*	?	4.5µM*	14µM*	4%
Cc1ccc(OCCn2nnc3sc4c(c3c2=O)CCC(C(C)(C)C)C4)cc1 (centres undefined)	/	-7%	/	/	-6%	/
Cc1cc(N/N=C/c2cccc(F)c2)nc(NCc2ccccc2)n1	-1%	12µM*	1%	4%	/	/
CCOC(=O)c1ccc(N(C(=O)CNC(=O)c2ccco2)C(C(=O)NCC2CCCO2)c2ccc(OC)c(OC)c2)cc1 (centres undefined)	5%	0%	-2%	-4%	/	/
CC/C(=N\NC(=O)c1c[nH]c2ccccc12)c1cccs1	?	5.4µM*	2.8µM*	2.8µM*	18µM*	-5%
c1ccc2[nH]c(CSc3nc4ccccc4s3)nc2c1	8%	15µM*	29%	23%	-31%	-3%
O=C(O)/C=C\c1cn(-c2ccccc2)nc1-c1cc2ccccc2o1	8%	13µM*	-1%	-2%	11%	3%
O=C(Cc1ccc(-c2ccccc2)cc1)Nc1ncccc1O	?	15µM*	?	?	/	/
O=C(Nc1ncc([N+](=O)[O-])s1)c1ccco1	2.6µM*	11µM*	1.6µM*	1.1µM*	/	/
Cc1cc(C)nc(Nc2n[nH]c(-c3ccccc3C)n2)n1	21µM*	9.5µM*	2µM*	1.8µM*	11µM*	-6%
Cc1c(C(=O)Nc2cccc(C(F)(F)F)c2)oc2ccc(S(=O)(=O)N3CCC4(CC3)OCCO4)cc12	/	-3%	/	/	/	/
SMILES	ELG1 genotox	FLuc modulator	NPC1 promoter act	Rab9 promoter act	SMN2 splice enh	Luc counter
O=C(N/N=C/C(Br)=C/c1ccccc1)c1cccs1	?	1.5µM*	2.2µM*	0.89µM*	/	-2%
CC1=CC(=C2C(=O)c3ccccc3C2=O)C=C(C)O1	20%	?	?	?	9%	-9%
CC(=O)Nc1ccccc1C(=O)C(=O)Nc1cccc(C(=O)NCc2ccccc2)c1	-1%	4%	-1%	14%	-5%	3%
O=C(Cc1ccccc1F)Nc1cccc(S(=O)(=O)N2CCOCC2)c1	-1%	/	/	/	/	/
Cc1cccc(OCCCOc2cccc3cccnc23)c1C	-1%	?	-3%	5%	-21%	0%
CN(C)c1ccc(N=c2sc3ccccc3n2C)cc1	6.5µM*	6µM*	?	?	-5%	-6%
CN(C)c1ccc(/C=N/N2C(=O)c3ccccc3C2=O)cc1	7%	0.43µM*	0%	10%	/	/
O=C(NC(=S)N1CCCc2ccccc21)c1ccc(Cl)cc1	16%	6.7µM*	15%	26%	?	0%
FC(F)Sc1ccc(NC(=S)NC2CCCCC2)cc1	?	11µM*	26%	?	?	-2%
COc1ccc(-c2c(C(F)(F)F)nn(C)c2NC(C)=O)cc1	-5%	-2%	-4%	-1%	/	/
CC(=O)C(=Cc1cc(C)n(-c2ccccc2)c1C)C(C)=O	-1%	19µM*	-9%	2%	17%	2%
Cc1ccc(N=Cc2c(C)[nH]n(-c3nc4ccccc4[nH]3)c2=O)cc1	2%	6.7µM*	?	?	-8%	5µM*
COC(=O)N/N=C\c1ccc(OC/C=C/c2ccccc2)cc1	8%	?	7%	0%	/	/
CC(C)C(NC(=O)c1ccccc1)C(=O)OCC(=O)N1CCN(c2ccccc2)CC1 (centres undefined)	0%	-1%	-1%	-4%	/	/
Cc1cc(C)cc(NC(=O)c2oc3ccc4c(c3c2C)C(=O)CC(C)(C)O4)c1	/	0.76µM*	/	/	/	/
CSc1ccccc1NC(=O)c1ccccc1C	0%	4%	0%	-3%	-9%	0%
Cc1cc(C)cc(C(=O)NC(=S)Nc2cccnc2)c1	5%	?	2%	-5%	/	/
O=C(NCCCCNC(=O)c1cccs1)c1cccs1	3%	2%	0%	1%	0%	-4%
CC(C)CN(CC(C)C)C(=O)c1cc2c(=O)n3ccccc3nc2s1	-5%	-2%	-4%	0%	/	/
CCc1ccccc1NC(=O)c1ccc2nc(C(C)C)oc2c1	/	-2%	/	/	/	/
CNC(=S)SCCOc1ccccc1	1%	15µM*	2%	10%	/	/
O=C(O)c1ccc(NC2=Nc3cccc4cccc2c34)cc1	11%	?	1.6µM*	1.6µM*	/	/
